Consider 40 compounds from PubChem BioAssay (NCI).

Several values for one entry are separate records, joined by “and”; a condition that tells them apart may be missing. Equal values may be shown once. About 83,000 compounds went through this panel and 20% of them were active in at least one assay; those are over-represented in the sample as a whole.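 Compound tested at a single concentration for 48 hours in 96-well plates; a percent growth value below 10 was scored as active.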 Activity calls are given as the source filed them.

For the test, the system named is ACHN renal. Briefly: NCI-60 one-dose screen, 48 h (100 = growth as untreated, 0 = no growth, -100 = all killed). The conditions noted are these: 10 µM unless noted.
Turning to `Cc1cc(Br)ccc1-n1cc(C#N)c(N)c1C(=O)c1ccc(Br)cc1`, the growth is 97.2% (inactive).

Take `CCCCCCN1C=C/C(=C\C(=O)n2ccc3ccccc32)c2ccccc21`: the growth was 66.3% (inactive).

As for `Cc1ccc(CSC2=C(Cl)CN(c3ccc(Cl)cc3)C2=O)cc1`, the growth was 107% (inactive).

As for `Clc1ccc(CSc2nnc(-c3ccc(Cl)cc3)n2-c2ccccc2)cc1`, the growth was 55.5% (inactive).

On to `NS(=O)(=O)c1ccc(CCn2c(-c3ccc(C(=O)O)cc3)nc(-c3ccccc3)c2-c2ccccc2)cc1`, for which the growth was 103% (inactive).

Take `CC(=C(c1ccc(OCCCN(C)C)cc1)c1ccc(OCCCN(C)C)cc1)c1ccc(Cl)cc1`: the growth is 92.6% (inactive).

Take `CC[C@]12CC(C(=O)OC)=C3Nc4ccccc4[C@@]34CCN(C14)[C@@H]1c3cc4c(cc3O[C@@H]1[C@H]2O)NC1=C(C(=O)OC)C[C@@]2(CC)C3N(CC[C@@]143)C[C@H]1O[C@H]12` (stereo not given in full): the growth was 11.1% (inactive).

With `Cc1ccc(-c2csc(N/N=C/c3cccs3)n2)cc1`, the growth is 90.4% (inactive).

As for `CN1CCC[C@]2(C)[C@H]3CC[C@@H]4[C@@H]5[C@H]6OC[C@@]5(CCC6(C)C)CC[C@@]4(C)[C@]3(C)CC[C@H]2C1(C)C`, the growth was 86.9% (inactive).

As for `O=S(=O)(Oc1ccc(-c2cn3ccoc3n2)cc1)c1cccc(C(F)(F)F)c1`, the growth is 102% (inactive).

As for `CC(Nc1c(C#N)cnc2ccc(-c3cncc(-c4n[nH]c(=O)o4)c3)cc12)c1ccccc1` (stereo not given), the growth was 9.24% (active).

`C#CCN(C)CCCOc1ccc(NC(=O)CCCCCCCCC(=O)NO)cc1Cl`: the growth is 80.4% (inactive).

As to `CCCc1cc2cc(-n3nc(CC)c4c3CC(C)(C)CC4=O)cc(NC3CCC(O)CC3)c2c(=O)[nH]1` (stereo not given), the growth is 8.86% (active).

For the compound `O=C(CN1CCN(c2cc(=O)[nH]c3ccc(F)cc23)CC1)N(c1ccccc1)c1ccccc1`, the growth was 105% (inactive).

`CN1CCN(c2ccc(Nc3nc(NCCCNS(=O)(=O)c4cccc(F)c4)c4sccc4n3)cc2)CC1`: the growth is 7.69% (active).

`COc1ccc(C(=NNS(=O)(=O)c2ccc(C)cc2)c2ccccc2)cc1OC`: the growth was 98% (inactive).

In the case of `COc1ccc(/C=N/NC(=O)c2c(N)nn(C)c2Nc2ccccc2)cc1Oc1ccccc1`, the growth was 95.8% (inactive).

Take `C#C[C@]1(O)CC[C@H]2[C@@H]3CC=C4c5sc(NCc6ccccc6)nc5CC[C@]4(C)[C@H]3CC[C@@]21C`: the growth was 61.8% (inactive).

Take `Cc1cc(NS(=O)(=O)c2ccc(NC(=O)CSc3nc4ccccc4c(=O)n3-c3ccccc3)cc2)no1`: the growth is 98.1% (inactive).

In the case of `CC(C)NC(=O)c1cc(-c2ccc(NC(=O)Nc3ccc(F)c(C(F)(F)F)c3)cc2)nc2cccnc12`, the growth was 90.5% (inactive).

As for `CCOC(=O)c1cccnc1Nc1ccc(NC(=O)Nc2ccc(Cl)c(C(F)(F)F)c2)cc1`, the growth is 35.3% (inactive).

Take `O=C(CSc1nc2ccccc2c(=O)n1-c1ccc(S(=O)(=O)Nc2ccc(Cl)nn2)cc1)Nc1ccc(S(=O)(=O)Nc2ccc(Cl)nn2)cc1`: the growth is 98.2% (inactive).

As to `COc1cc(-c2nc(-c3ccccc3)[nH]c2-c2ccnc(NCCCNS(=O)(=O)c3ccc(C(F)(F)F)cc3)n2)ccc1Cl`, the growth is 33.3% (inactive) and 32.6% (inactive).

Regarding `Cc1csc(/N=C(N)/N=C(\N)c2cccc(C#N)c2)n1`, the growth is 84.9% (inactive).

With `CC[C@]12C=CCN3CC[C@]4(C(=C(C(=O)OC)C1)Nc1cc5c(cc14)[C@@H]1[C@H](O5)[C@@H](O)[C@@]4(CC)CC(C(=O)OC)=C5Nc6cc(O)ccc6[C@@]56CCN1C46)C32` (stereo not given in full), the growth is -14.3% (active).

Take `COc1ccc(OC)c(CCn2cncc2-c2c[nH]c3ccc(Cl)cc23)c1`: the growth was 60.5% (inactive).

In the case of `Cc1ccc(-c2cc3nc(C(Cl)Cl)nc(-c4ccc(S(=O)(=O)N(C)C)cc4)n3n2)cc1`, the growth is 83.2% (inactive).

As to `CC1=C(C)C(=O)C(Nc2cccc(C(=O)OC(C)(C)C)c2)=C(Cl)C1=O`, the growth is 79.6% (inactive).

Turning to `COC(=O)c1ccc(NC2=C(Cl)C(=O)C(C)=C(C)C2=O)cc1`, the growth was 63.2% (inactive).

Consider `Cc1nc(/N=C(N)/N=C(\N)c2cccc(Br)c2)sc1C`, for which the growth is 49.9% (inactive).

As for `COC(=O)c1cccc(NC2=C(Cl)C(=O)c3nc(C)ccc3C2=O)c1`, the growth is 0.427% (active).

Regarding `CN(C)c1ccc(/C=N/Nc2nc(N/N=C/c3ccc(N(C)C)cc3)nc(N3CCCCC3)n2)cc1`, the growth was 32.4% (inactive).

Regarding `OCC(Nc1ncnc2ccc(-c3cnc4cnccn34)cc12)c1ccccc1` (stereo not given), the growth is 43.3% (inactive).

For `COc1ccc(-c2cc(-c3ccc(N4CCOCC4)cc3)n3c(n2)nc2ccccc23)cc1OC`, the growth was 93.6% (inactive).

Regarding `CCOC(=O)c1c(NC(=O)c2cccc(C(F)(F)F)c2)sc2c1CCC(=O)C2`, the growth was 8.52% (active).

Take `CN1CCN(c2ccc(Nc3nc(NCCCNS(=O)(=O)c4ccc(Cl)cc4)c4sccc4n3)cc2)CC1`: the growth was 6.32% (active).

Consider `CCOC(=O)C(=O)Nc1ccc2c(ccn2C(=O)c2cccc(F)c2)c1`, for which the growth is 80.2% (inactive).

Turning to `CCOc1cccc(/C(N)=N/C(N)=N/c2nc3ccccc3s2)c1`, the growth was 48.7% (inactive).

For the compound `CN1CCN(c2ccc(Nc3nc(NCCCNS(=O)(=O)c4ccc(C(F)(F)F)cc4)c4sccc4n3)cc2)CC1`, the growth is -74.3% (active).

Consider `Cc1ccc2c(n1)C(=O)C(Cl)=C(Nc1cccc(C(F)(F)F)c1)C2=O`, for which the growth is -96.2% (active).
